PubChem BioAssay (NCATS)
Inconclusive results are not listed. Active and inactive are the calls of the source. The call rests on the fitted dose curve; in most records, active means well fitted curve in the direction sought with a large enough effect; inconclusive means small, poorly fitted or top-dose-only effect, or another doubt; inactive means no such curve, though single readings can be large; an effect the other way counts as inactive or inconclusive.

What was measured:
[1] = target: Rap guanine nucleotide exchange factor 3 (Homo sapiens) (UniProt O95398); experiment: Confirmatory qHTS for agonist of cAMP-regulated guanine nucleotide exchange factor 3 (EPAC1) (AID 1645881);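 further: EPAC1 catalysed release of BODIPY-GDP from Rap1B seen as fluorescence loss; 100% = effect of cAMP agonist control; nearly all actives have a fitted effect of over 75% in size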
[2] = target: Rap guanine nucleotide exchange factor 4 (Homo sapiens) (UniProt Q8WZA2); experiment: Confirmatory qHTS for agonist of cAMP-regulated guanine nucleotide exchange factor 4 (EPAC2) (AID 1645884);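 further: nucleotide exchange releases bodipy-GDP from Rap1 and this lowers its fluorescence; on the % scale 0 is the no-effect control and ±100 the full control effect; nearly all actives have a fitted effect of over 65% in size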
[3] = target: Rap guanine nucleotide exchange factor 4 (Homo sapiens) (UniProt Q8WZA2); experiment: Confirmatory qHTS for antagonist of cAMP-regulated guanine nucleotide exchange factor 4 (EPAC2) (AID 1645885); further: nearly all actives have a fitted effect of over 25% in size; further: potency means the concentration at half of the fitted maximal effect; on activity change, negative = inhibition: on the % scale 0 is the no-effect control and ±100 the full control effect
[4] = target: Rap guanine nucleotide exchange factor 3 (Homo sapiens) (UniProt O95398); experiment: Counterscreen qHTS for antagonist of cAMP-regulated guanine nucleotide exchange factor 3 (EPAC1) (AID 1645888);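 further: fluorescence loss as bound BODIPY-GDP is released from Rap1B; % of control where 0% means no effect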
Outline: (§1)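 Measured: fluorescence of BODIPY-GDP bound to Rap1B, which falls as exchange proceeds. Conditions include 50 uM competing GDP, 5 and 30 min reads, and a later cAMP challenge for antagonist detection.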

[5] = target: Rap guanine nucleotide exchange factor 3 (Homo sapiens) (UniProt O95398); experiment: Counterscreen qHTS for agonist of cAMP-regulated guanine nucleotide exchange factor 3 (EPAC1) (AID 1645889); further: % of control where 0% means no effect; nearly all actives have a fitted effect of over 40% in size
Outline: as §1

Chain of Rap guanine nucleotide exchange factor 4 (Homo sapiens) (Q8WZA2 whole entry, looked up): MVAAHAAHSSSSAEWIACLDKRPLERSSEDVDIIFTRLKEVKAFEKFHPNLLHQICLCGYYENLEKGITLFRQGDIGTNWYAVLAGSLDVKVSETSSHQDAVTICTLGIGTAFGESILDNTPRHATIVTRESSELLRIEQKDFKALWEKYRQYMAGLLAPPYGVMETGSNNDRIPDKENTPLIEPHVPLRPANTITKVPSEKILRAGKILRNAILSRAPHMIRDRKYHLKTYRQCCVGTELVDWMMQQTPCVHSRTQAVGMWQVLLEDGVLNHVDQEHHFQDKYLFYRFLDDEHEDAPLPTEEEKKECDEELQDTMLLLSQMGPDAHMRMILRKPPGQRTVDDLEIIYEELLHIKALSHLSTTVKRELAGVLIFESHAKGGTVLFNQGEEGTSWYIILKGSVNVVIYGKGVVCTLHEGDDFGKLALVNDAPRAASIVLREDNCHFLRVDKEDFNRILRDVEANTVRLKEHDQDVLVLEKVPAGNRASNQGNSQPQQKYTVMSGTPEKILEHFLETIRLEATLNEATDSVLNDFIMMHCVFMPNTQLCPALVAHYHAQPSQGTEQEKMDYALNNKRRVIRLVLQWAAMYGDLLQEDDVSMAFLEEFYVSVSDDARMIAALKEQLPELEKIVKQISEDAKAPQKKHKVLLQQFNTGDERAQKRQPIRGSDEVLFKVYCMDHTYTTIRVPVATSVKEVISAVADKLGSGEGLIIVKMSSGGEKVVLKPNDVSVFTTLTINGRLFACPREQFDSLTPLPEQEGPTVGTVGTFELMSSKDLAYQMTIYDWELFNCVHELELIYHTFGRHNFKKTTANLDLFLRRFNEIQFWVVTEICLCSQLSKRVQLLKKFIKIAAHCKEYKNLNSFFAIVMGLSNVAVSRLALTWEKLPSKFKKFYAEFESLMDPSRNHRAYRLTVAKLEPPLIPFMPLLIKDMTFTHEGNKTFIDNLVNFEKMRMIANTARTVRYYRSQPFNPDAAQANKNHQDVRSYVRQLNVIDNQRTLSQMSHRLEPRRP
Chain of Rap guanine nucleotide exchange factor 3 (Homo sapiens) (O95398 whole entry, looked up): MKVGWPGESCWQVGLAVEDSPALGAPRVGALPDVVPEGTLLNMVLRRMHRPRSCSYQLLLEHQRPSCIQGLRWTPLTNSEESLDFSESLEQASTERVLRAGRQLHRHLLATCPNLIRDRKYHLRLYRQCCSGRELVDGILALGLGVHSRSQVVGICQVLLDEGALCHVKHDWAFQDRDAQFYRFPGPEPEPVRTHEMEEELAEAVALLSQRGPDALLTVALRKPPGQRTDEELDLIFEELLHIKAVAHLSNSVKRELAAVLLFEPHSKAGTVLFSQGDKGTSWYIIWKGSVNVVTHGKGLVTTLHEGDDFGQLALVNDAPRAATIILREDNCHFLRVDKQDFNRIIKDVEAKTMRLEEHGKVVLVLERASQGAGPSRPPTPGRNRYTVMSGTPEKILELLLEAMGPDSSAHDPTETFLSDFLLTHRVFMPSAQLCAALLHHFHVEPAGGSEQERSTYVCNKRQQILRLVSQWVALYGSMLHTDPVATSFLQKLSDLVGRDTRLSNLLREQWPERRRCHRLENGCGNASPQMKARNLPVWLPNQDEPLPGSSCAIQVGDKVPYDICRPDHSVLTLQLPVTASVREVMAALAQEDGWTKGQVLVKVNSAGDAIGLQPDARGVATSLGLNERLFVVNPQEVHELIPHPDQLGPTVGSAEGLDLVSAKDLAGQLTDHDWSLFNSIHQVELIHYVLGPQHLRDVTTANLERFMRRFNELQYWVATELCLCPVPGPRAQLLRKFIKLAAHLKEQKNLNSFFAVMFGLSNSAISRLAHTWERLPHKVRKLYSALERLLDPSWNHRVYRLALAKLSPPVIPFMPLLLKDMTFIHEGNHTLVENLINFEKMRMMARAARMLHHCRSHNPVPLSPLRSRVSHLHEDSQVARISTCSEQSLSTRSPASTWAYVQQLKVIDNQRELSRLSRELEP

O=C(COC(=O)[C@@H]1CC(O)CN1S(=O)(=O)c1ccc(Cl)c(Cl)c1)NC(=O)NCc1ccccc1 (stereo not given in full)
inactive: Potency [1] | Potency [2] | Potency [3] | Potency [4] | Potency [5]

Cc1cc(Cl)ccc1OC(C)C(=O)Nc1ccc(C(=O)Nc2ccccc2C(=O)O)cc1 (stereo not given)
inactive: Potency [1] | Potency [2] | Potency [3] | Potency [4] | Potency [5]

CCOc1ccc(C(=O)N/N=C/c2cc(Cl)ccc2[N+](=O)[O-])cc1
inactive: Potency [1] | activation [2] 3.37% [at 17.1 µM, percent relative to cAMP agonist control] | Potency [3] | activity change, negative = inhibition [4] -12.2% [at 30.8 µM] | activation [5] 15.5% [at 30.8 µM]

Cc1csc(NC(=O)CSCC(=O)O)c1-c1nc2ccccc2s1
inactive: Potency [1] | Potency [2] | Potency [3] | Potency [4] | Potency [5]

N#Cc1c(SCC(=O)Nc2nncs2)sc2c(O)cc(=O)[nH]c12
inactive: Potency [1] | Potency [2] | Potency [3] | Potency [4] | Potency [5]

CCOC(=O)c1ccccc1NC(=O)CSc1nc2c(sc(=S)n2CC)c(=O)[nH]1
inactive: Potency [1] | activation [2] 5.86% [at 17.1 µM, percent relative to cAMP agonist control] | Potency [3] | activity change, negative = inhibition [4] -2.38% [at 30.8 µM] | activation [5] 10.2% [at 30.8 µM]

COc1cccc(OCc2nc3ccccc3n2Cc2ccccc2)c1
inactive: Potency [1] | Potency [2] | Potency [3] | Potency [4] | Potency [5]

Cc1c(C(=O)N2CCN(c3ncccn3)CC2)oc2c(Cl)cccc12
inactive: Potency [1] | Potency [2] | Potency [3] | Potency [4] | Potency [5]

Cc1ccc(C)c(Cn2nc(-c3cc(C)ccc3C)ccc2=O)c1
inactive: Potency [1] | Potency [2] | Potency [3] | Potency [4] | Potency [5]

C=CCc1cccc(CNc2c(C)cc(C)cc2C)c1O
inactive: Potency [1] | Potency [2] | Potency [3] | Potency [4] | Potency [5]

Cc1cc2nc(-c3ccco3)c(Cc3cccc(F)c3)n2c(C)c1Br
inactive: Potency [1] | activation [2] 6.3% [at 17.1 µM, percent relative to cAMP agonist control] | Potency [3] | activity change, negative = inhibition [4] -4.32% [at 30.8 µM] | activation [5] 10.5% [at 30.8 µM]

COc1ccc2sc(-c3ccc(N(C)C)cc3)c(C#CC(C)(C)O)c2c1
inactive: Potency [1] | Potency [2] | Potency [3] | Potency [4] | Potency [5]

O=[N+]([O-])c1ccc(-n2nnnc2-c2ccccc2)c([N+](=O)[O-])c1
inactive: Potency [1] | Potency [2] | Potency [3] | Potency [4] | Potency [5]

Cc1ccc(S(=O)(=O)N2[C@@H](c3ccc(C(C)(C)C)cc3)C(C(=O)O)=CC[C@H]2c2cccs2)cc1
inactive: Potency [1] | Potency [2] | Potency [3] | Potency [4] | Potency [5]

COc1ccc(C(CCN(Cc2ccc(OC)c(OC)c2)C(C)=O)C(C)C)cc1 (stereo not given)
inactive: Potency [1] | Potency [2] | Potency [3] | Potency [4] | Potency [5]

O=C(NCc1ccccc1)c1ccc2c(=O)[nH]c3c(C(=O)NCC4CCCO4)sc(=S)n3c2c1 (stereo not given)
inactive: Potency [1] | Potency [2] | Potency [3] | Potency [4] | Potency [5]

CC(C)(C)NC(=O)C(c1ccc(C#N)cc1)n1c(=O)c(-c2ccco2)nc2ccccc21 (stereo not given)
inactive: Potency [1] | Potency [2] | Potency [3] | Potency [4] | Potency [5]

Cc1ccc(CNC(=O)c2c[nH]n3c(=O)c(Cc4ccc(Cl)cc4)c(C)nc23)cc1
inactive: Potency [1] | Potency [2] | Potency [3] | Potency [4] | Potency [5]

O=C(NNc1c2ccccc2nc2ccccc12)c1ccccc1O
inactive: Potency [1] | Potency [2] | Potency [3] | Potency [4] | Potency [5]

O=C(O)c1ccc(N/N=C/c2cn(Cc3ccccc3F)c3ccccc23)cc1
inactive: Potency [1] | Potency [2] | Potency [3] | Potency [4] | Potency [5]

Cc1cc2ccccc2n1CCNC(=O)C1CCCCC1
inactive: Potency [1] | Potency [2] | Potency [4] | Potency [5]
active: Potency [3] 95.3 µM

CC(C)(C)C(=O)N1CCC2CC1c1cc(-c3ccc4c(c3)OCO4)ccc12 (stereo not given)
inactive: Potency [1] | activation [2] 4.8% [at 17.1 µM, percent relative to cAMP agonist control] | Potency [3] | activity change, negative = inhibition [4] -12.7% [at 30.8 µM] | activation [5] 13.1% [at 30.8 µM]

O=c1c2ccccc2c(C=Nc2ccc(O)cc2)c(O)n1Cc1ccccc1
inactive: Potency [1] | activation [2] 1.98% [at 17.1 µM, percent relative to cAMP agonist control] | Potency [3] | activity change, negative = inhibition [4] -7.68% [at 30.8 µM] | activation [5] 1.81% [at 30.8 µM]

COC(=O)c1ccc(-c2ccc(/C=N/N3C(=O)C4C5C=CC(C6CC56)C4C3=O)o2)cc1 (stereo not given)
inactive: Potency [1] | activation [2] 1.41% [at 17.1 µM, percent relative to cAMP agonist control] | Potency [3] | activity change, negative = inhibition [4] -3.98% [at 30.8 µM] | activation [5] 7.8% [at 30.8 µM]

CCOc1ccc(C=NNc2ccc(S(=O)(=O)Nc3ccccc3C(=O)O)cc2[N+](=O)[O-])cc1
inactive: Potency [1] | activation [2] -0.564% [at 17.1 µM, percent relative to cAMP agonist control] | Potency [3] | activity change, negative = inhibition [4] 6.79% [at 30.8 µM] | activation [5] 21.3% [at 30.8 µM]

COC(=O)C1=CN(Cc2ccc(OC)c(OC)c2)C=C(C(=O)OC)C1c1ccccc1F
active: Potency [3] 23.9 µM
inactive: Potency [1] | Potency [2] | Potency [4] | Potency [5]

CC1CCC(NC(=O)Cn2c3c(c(-c4ccccc4Cl)cc2=O)CCC3)CC1 (stereo not given)
inactive: Potency [1] | activation [2] 13.3% [at 17.1 µM, percent relative to cAMP agonist control] | Potency [3] | activity change, negative = inhibition [4] -11.4% [at 30.8 µM] | activation [5] 6.93% [at 30.8 µM]

CCOc1cc(/C=C/C(=O)OCC(=O)NCc2ccco2)cc(Cl)c1OC
inactive: Potency [1] | Potency [2] | Potency [3] | Potency [4] | Potency [5]

CCOc1ccc(/C=C/C(=O)c2c(O)c3ccccc3oc2=O)cc1
inactive: Potency [1] | Potency [2] | Potency [3] | Potency [4] | Potency [5]

Cc1nn(-c2ccccc2)c(C)c1-c1cc(C(=O)N/N=C/c2ccc(O)cc2)[nH]n1
inactive: Potency [1] | activation [2] -7.34% [at 17.1 µM, percent relative to cAMP agonist control] | Potency [3] | activity change, negative = inhibition [4] -7.56% [at 30.8 µM] | activation [5] 9.11% [at 30.8 µM]

C=CCc1ccccc1OCCSc1nc(-c2ccc(C(C)(C)C)cc2)nc2cc(=O)[nH]n12
inactive: Potency [1] | Potency [2] | Potency [3] | Potency [4] | Potency [5]

Cc1cccc(C(=O)c2c(N)sc3c2CCCC3)c1
inactive: Potency [1] | activation [2] -0.129% [at 17.1 µM, percent relative to cAMP agonist control] | Potency [3] | activity change, negative = inhibition [4] -3.46% [at 30.8 µM] | activation [5] 9.69% [at 30.8 µM]

COc1ccccc1N1CCN(CC(O)COc2ccc(C)cc2C(C)(C)C)CC1 (stereo not given)
inactive: Potency [1] | Potency [2] | Potency [3] | Potency [4] | Potency [5]

O=C1C=CC(c2ccccc2)(c2ccccc2)CC1
inactive: Potency [1] | activation [2] 8.73% [at 17.1 µM, percent relative to cAMP agonist control] | Potency [3] | activity change, negative = inhibition [4] -3.3% [at 30.8 µM] | activation [5] 29.7% [at 30.8 µM]

CC(=O)c1sc2nc(CSc3nnnn3-c3ccccc3)[nH]c(=O)c2c1C
inactive: Potency [1] | activation [2] 0.183% [at 17.1 µM, percent relative to cAMP agonist control] | Potency [3] | activity change, negative = inhibition [4] -6.43% [at 30.8 µM] | activation [5] 8.36% [at 30.8 µM]

COc1cc(/C=C2/C(=O)NN(c3cccc(Cl)c3)C2=O)cc(OC)c1O
inactive: Potency [1] | activation [2] 11.7% [at 17.1 µM, percent relative to cAMP agonist control] | Potency [3] | activity change, negative = inhibition [4] -0.0912% [at 30.8 µM] | activation [5] 4.51% [at 30.8 µM]

O=C(Cc1ccc(Cl)cc1)Nc1cccc(C(=O)Nc2ccccc2C(=O)O)c1
inactive: Potency [1] | activation [2] 8.25% [at 17.1 µM, percent relative to cAMP agonist control] | Potency [3] | activity change, negative = inhibition [4] -15.6% [at 30.8 µM] | activation [5] 2.92% [at 30.8 µM]

N#C/C(=C(/O)C(Cl)(Cl)Cl)c1nc2ccccc2[nH]1
inactive: Potency [1] | Potency [2] | Potency [3] | Potency [4] | Potency [5]

N#CC1=C(N)Oc2cc(N)ccc2C1c1ccc(Cl)cc1 (stereo not given)
inactive: Potency [1] | Potency [2] | Potency [4] | Potency [5]
active: Potency [3] 47.8 µM

O=c1cc(CSc2nc3ccccc3c(=O)[nH]2)c2ccc(O)cc2o1
inactive: Potency [1] | Potency [2] | Potency [3] | Potency [4] | Potency [5]
